Source: PubChem BioAssay
The list is not random: actives were taken first. Their share in the collection is about 32%.
PostGolgi ctrl – growth of the yeast control strain, post-Golgi counter-screen | AID 738 | efflux-deficient yeast background strain, growth absorbance A615, 16 h | inhibition, % at 10 µM | actives 5% (n = 98,000)
CYP2C19 act – activators of human cytochrome P450 2C19; P33261; recombinant CYP2C19, luciferin-H EGE luminescence; stronger effect = higher value; 0 = fully inhibited enzyme, 1 = untreated enzyme; activation factor at 5 µM; 96,000 tested, under 10 active;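 active = activation factor of at least 2 at 5 µM in the primary screen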
PostGolgi yeast – growth inhibition of a yeast mutant, post-Golgi transport screen | actives 0.9% (n = 98,000) | post-Golgi transport phenotypic cell assay | inhibition, % at 10 µM;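 note: yeast cells grown in 1536-well plates; yeast grown about 18 h at 30C before absorbance read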
CYP2C19 inh – human CYP2C19 inhibition. inhibition, % at 5 µM. actives 21% (n = 96,000). P33261. AID 778. CYP2C19 Supersomes, luciferin-H EGE luminescence, 30 min;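 active = CYP2C19 inhibition above a set limit at 5 µM in the primary screen, cut at about 50% in these data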
CYP2C9 inhib – human CYP2C9 inhibition. P11712. CYP2C9 Supersomes, luciferin-H conversion, luminescence. inhibition, % at 5 µM. actives 20% (n = 96,000). AID 777;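 active = blocking of liver enzyme CYP2C9 beyond about 50% at 5 µM, limit read from the data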
Target sequence (P11712 whole entry, looked up): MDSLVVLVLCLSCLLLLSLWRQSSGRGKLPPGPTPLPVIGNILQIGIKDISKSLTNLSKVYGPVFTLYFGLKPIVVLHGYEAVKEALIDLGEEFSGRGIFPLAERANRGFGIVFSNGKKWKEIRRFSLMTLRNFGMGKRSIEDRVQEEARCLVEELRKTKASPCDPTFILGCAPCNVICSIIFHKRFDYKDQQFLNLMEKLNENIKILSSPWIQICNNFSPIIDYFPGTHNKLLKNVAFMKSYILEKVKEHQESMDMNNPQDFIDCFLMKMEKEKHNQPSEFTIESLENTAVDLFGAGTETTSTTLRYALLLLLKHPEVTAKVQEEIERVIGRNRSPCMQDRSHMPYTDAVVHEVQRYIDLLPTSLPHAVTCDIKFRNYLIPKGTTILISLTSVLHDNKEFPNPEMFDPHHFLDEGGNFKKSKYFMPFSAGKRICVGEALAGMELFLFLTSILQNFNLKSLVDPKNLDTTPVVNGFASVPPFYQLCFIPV
CYP2C9 act – activators of human CYP2C9 | P11712 | activation factor at 5 µM | actives 1.4% (n = 96,000) | recombinant CYP2C9, luciferin-H conversion, luminescence; stronger effect = higher value; factor 1 = untreated enzyme, 0 = blocked | AID 1024;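 active = activation factor of 2 or more for CYP2C9 at a 5 µM dose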
A number is an active result; 0 = inactive; - = no result given. Cut-off read from the data, not from the text of the source, unless noted: active = inhibition above about 30%; inactive = the rest.

SMILES	PostGolgi ctrl	CYP2C19 act	PostGolgi yeast	CYP2C19 inh	CYP2C9 inhib	CYP2C9 act
O=C(c1cccn2c(=O)c3cc(Br)ccc3nc12)N1CCN(c2ccccn2)CC1	0	0	0	0	59	0
CCOC(=O)CSc1nnc(CNC(=O)c2ccc(OC)cc2OC)n1-c1ccc(OC)cc1	0	0	0	0	0	0
COC(=O)Nc1ccc(Oc2ccccc2)cc1	0	0	0	78	0	0
COc1ccccc1NC(=O)C1CCCCN1S(=O)(=O)c1ccc(F)cc1 (stereo not given)	0	0	0	0	0	2.7
Cc1ccc(-c2noc(CCC(=O)NCCN3CCN(Cc4ccccc4)CC3)n2)cc1	0	0	0	50.8	62.0	0
CCNC(=O)NC(=O)C(C)Sc1nnc(COc2ccccc2Cl)o1 (stereo not given)	0	0	0	0	0	0
NC(=O)Nn1c(CCC(=O)O)ccc1-c1ccc(Br)cc1	0	0	0	0	0	0
CC(C)CC(NS(=O)(=O)c1ccccc1)C(=O)O (stereo not given)	0	0	0	0	0	0
CCOC(=O)N1CCN(S(=O)(=O)c2cc(Cl)ccc2Cl)CC1	0	-	0	-	-	-
O=C(Cn1cnc2ccccc2c1=O)NCc1ccc2c(c1)OCO2	0	0	0	0	0	0
CCOC(=O)C1=C(C)NC(=O)C(C#N)C1c1ccncc1 (stereo not given)	0	0	0	0	50	0
CN1C(=S)SC(C)(C)C1(C)NO (stereo not given)	0	0	0	0	0	0
CCOc1cc(N2CCOCC2)c(OCC)cc1NC(=O)Cc1cccc(OC)c1	0	0	0	0	0	0
FC(F)(F)c1cccc(N2CCN(CC3CC4C=CC3C4)CC2)c1 (stereo not given)	0	0	0	0	0	0
CCCCCOc1ccc(C2C(C(C)=O)=C(C)Nc3ncnn32)cc1OC (stereo not given)	0	0	0	0	54.0	0
CC(=O)[C@@H]1[C@@H]2C(=O)N(C3CCCCC3)C(=O)[C@@H]2C2c3ccccc3C=CN21 (stereo not given in full)	0	0	0	0	0	0
COc1nc(-c2ccc(C)cc2)ccc1-c1noc(-c2cccnc2)n1	-	0	-	0	0	0
O=C(O)CSc1nc2ccccc2o1	0	0	0	0	0	0
CCn1nc(C(=O)OCC(=O)c2ccc3c(c2)OCCO3)c2ccccc2c1=O	0	0	0	0	0	0
Cc1cc(C)c(C(N)=O)c(NC(=O)Nc2ccccc2Cl)n1	0	0	0	0	0	0
O=C(CSc1nc2ccccc2c(=O)n1-c1ccccc1)NCc1ccco1	0	0	0	0	0	0
CCCn1nc(Oc2nc(SC)nc(N(C)C)n2)ccc1=O	0	0	0	0	0	0
O=C(c1cccs1)N(C(=O)c1cccs1)c1ccc(Br)cn1	0	0	0	100.3	99.1	0
CCc1ccc(S(=O)(=O)c2n[nH]n3c2nc(=O)c2ccccc23)cc1	50	-	0	-	-	-
Nc1ccccc1-c1nnc(SCc2ccccc2Cl)[nH]c1=O	37	0	0	0	88	0
SMILES	PostGolgi ctrl	CYP2C19 act	PostGolgi yeast	CYP2C19 inh	CYP2C9 inhib	CYP2C9 act
CCOc1ccc(CNC(=O)NS(=O)(=O)c2ccc(OC)cc2)cc1	0	0	0	0	0	0
COc1ccc(/C=C/C(=O)Nc2cc(C(F)(F)F)ccc2Cl)cc1	0	0	0	0	0	2
CC1CCN(C(=O)CCCOc2cc(=O)n(C)c3ccccc23)CC1	0	0	0	50.3	0	0
COc1ccc(C(=O)N2CCC(C(=O)Nc3ccc4c(c3)OCCO4)CC2)cc1	0	0	0	0	0	0
COC(=O)c1[nH]c2cc(OC)ccc2c1NC(=O)c1nonc1C	0	0	0	0	0	0
COc1ccccc1C1CC(c2ccc(C)cc2)Nc2ncnn21 (stereo not given)	0	0	0	88	0	0
Cn1c(=O)oc2cc(S(=O)(=O)N3CCC4(CC3)OCCO4)ccc21	0	0	0	75	0	0
Cc1ccc(C(=O)O/N=C(\N)c2cccc([N+](=O)[O-])c2)cc1	0	0	0	0	0	0
Cc1cc(=O)n2nc(N3CCCC3C(=O)NCCCN3CCCCC3)sc2n1 (stereo not given)	0	0	0	0	0	0
COc1ccc(NC(=O)C2CC(=O)OC2(C)C)cc1 (stereo not given)	0	0	0	0	0	0
COC(=O)c1cc(NC(=O)CCc2c(C)nc3ncnn3c2C)cc(C(=O)OC)c1	0	0	0	0	0	0
COc1ccccc1NC(=O)C1=C(C)Nc2nc(CCCO)nn2C1c1ccc2c(c1)OCO2 (stereo not given)	0	0	0	0	59.4	0
Cc1onc(-c2ccccc2)c1C(=O)Nc1ccc2c(c1)OCCO2	0	0	0	0	0	0
O=C(Nc1ccc2c(c1)OCO2)C1CC(c2ccccc2Cl)=NO1 (stereo not given)	0	0	0	94.5	0	0
Cc1ccc(NC(=O)CCc2c(C)nc3ncnn3c2C)cc1	0	0	0	0	0	0
COc1ccc(NC(=O)Nc2ccc(Cc3ccncc3)cc2)cc1OC	0	0	0	77	78	0
CS(=O)(=O)Nc1ccccc1C(=O)Nc1ccc2c(c1)OCCO2	0	0	0	0	73.4	0
N=C1C(c2ccccc2)=C(O)CN1c1ccccc1N1CCOCC1	0	0	0	0	0	0
CCOc1ccc(-c2[nH]ncc2Oc2cccc(OC)c2)c(O)c1	75	0	86	99	100	0
Nn1c(SCc2cccc(C(F)(F)F)c2)nnc1-c1ccco1	0	0	0	94	0	0
CC1=CC(C)C2C(=O)N(CCC[N+](C)(C)C)C(=O)C2C1 (stereo not given)	0	0	0	0	0	0
OC(COc1c(F)cc(Br)cc1F)CN1CCN(c2ccc(F)cc2)CC1 (stereo not given)	47	0	33	0	0	0
COc1cccc(C2CC(=O)N3CN(c4cccc(Cl)c4C)CSC3=C2C#N)c1OC (stereo not given)	0	0	0	0	97.4	0
COc1ccc(C(=O)OCC(=O)c2cc(OC)ccc2OC)c(OC)c1	0	0	0	86	0	3.1
COCCCn1c(SCc2nc3ccccc3c(=O)[nH]2)nc2ccccc2c1=O	0	0	0	0	66.6	0
O=C(Nc1ccc(S(=O)(=O)Nc2ncccn2)cc1)c1ccco1	0	0	0	0	0	0
O=C(NCC(=O)N(c1ccc(F)cc1)C(C(=O)NCC1CCCO1)c1ccccc1)c1ccco1 (stereo not given)	0	0	0	0	0	0
COc1cccc(NC(=O)N2CCCC(C(=O)Nc3ccccc3OC)C2)c1 (stereo not given)	0	0	0	0	0	0
O=C(OC1CCc2ccccc2C1=O)c1ccccc1O (stereo not given)	0	0	0	82	90	0
O=C(c1cccn(Cc2ccc(Cl)c(Cl)c2)c1=O)N1CCOCC1	0	0	0	0	0	0
